PubChem BioAssay AID2685 (National Center for Advancing Translational Sciences (NCATS), 2010)
The campaign covered roughly 320,000 compounds. About 2,100 (0.66%) were called active. Not shown: some 53% with an inconclusive outcome. Calls follow the shape of the dose curve; as a rule, active = well fitted inhibition curve with a large enough effect in the signal ratio, with a control signal flat (not every such curve was filed as active); inconclusive = small, poorly fitted or top-dose-only effect, or effect the other way, or a change in a side signal; inactive = flat fitted curve, though single readings scatter; the % refers to the signal ratio. The list comes from a sample in which actives are over-represented; it also holds similar structures and randomly drawn compounds.

Assay: qHTS Assay for Lipid Storage Modulators in Drosophila S3 Cells;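 as to cell number change: cells counted by Cell Tracker Red CMTPX staining in the red channel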; as to lipid storage change, negative = inhibition: % is scaled to controls: 0 for no effect and ±100 for the full control effect
Conditions: BODIPY lipid droplet fluorescence, 18-24 h, cells fed with added oleic acid; cell number change: measured here: cell count max response; series mostly up to 46.1 µM; lipid storage change, negative = inhibition: at the top concentration
Outline: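 Drosophila S3 cells got compounds at several concentrations plus oleic acid (400 uM solution). Laser-scanning cytometry with 488 nm excitation read lipid droplets at 500-530 nm and cells at 575-640 nm. Percent activity was relative to 20 uM Triacsin C.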
Potency is read from the fitted curve at half-maximal effect.

Structure (SMILES) | lipid storage change, negative = inhibition | cell number change [%] | Potency | outcome
CCOc1ccc(-n2ccnc(SCC(=O)NC3CCCC3)c2=O)cc1 |  |  |  | inactive
CSCCC(=O)NC1CC(C)(C)Cc2c1cnn2-c1ccccc1C (stereo unspecified) | 11.4% (inactive) | 13.5 |  | 
CCC1CN(C(=O)N2CCC(C(=O)NCc3ccccc3OC)CC2)c2ccccc2O1 (stereo unspecified) | -7.34% (inactive) | 16.5 |  | 
O=C(N/N=C/c1cccnc1)c1ccc(NC(=O)c2ccc(Cl)cc2)cc1 |  | 0.451 | 0.13 µM (active) | 
COCCCn1c(=N)c(C(=O)NCC2CCCO2)cc2c(=O)n3cccc(C)c3nc21 (stereo unspecified) | 0.117% (inactive) | -13.4 |  | 
COc1ccc2nc(SCC(=O)NC3CCCCC3C)[nH]c2c1 (stereo unspecified) |  | 1.48 | 29.1 µM (active) | 
CC(=O)NC(Cc1cccc(C)c1)C(=O)NC1CCN(C(=O)NCc2ccccc2)CC1 (stereo unspecified) | -8.97% (inactive) | 5.24 |  | 
COc1cc(/C=C2/C(=O)N(c3ccc(Br)cc3)N=C2C)cc([N+](=O)[O-])c1O |  |  |  | inactive
COC(=O)c1sccc1S(=O)(=O)NC(C)c1cnn(-c2ccc(OC)cc2)c1C (stereo unspecified) | -6.72% (inactive) | 19.6 |  | 
CC(C)(C)c1ccc(OCCC(=O)OCC(=O)Nc2cccnc2Cl)cc1 | -4.76% (inactive) | -11.9 |  | 
Cc1oc(C(=O)O)cc1COc1cccc2ccccc12 | 16.2% (inactive) | 16.3 |  | 
Cc1cc(NC(=O)c2ccccc2F)on1 | -4.22% (inactive) | -0.938 |  | 
CN(C)S(=O)(=O)c1ccc(C(=O)NCCSc2ccc(Br)cc2)cc1 | 19% (inactive) | 20 |  | 
CC(C)(C)c1ccc(/C=N/NC(=O)c2ccccn2)cc1 | 13.5% (inactive) | 6.33 |  | 
O=C(COC(=O)c1ccc[nH]c1=O)NC1CCCc2ccccc21 (stereo unspecified) | -20.5% (inactive) | 6.05 |  | 
C=CCSc1nc(C)cc2c1C(=O)OC2 | -1.91% (inactive) | -10 |  | 
O=C(NCC(=O)N(Cc1ccccc1)C(C(=O)NC1CCCC1)c1ccncc1)c1ccco1 (stereo unspecified) | -5.7% (inactive) | -25 |  | 
O=C(CCC(=O)Nc1ccccc1Cl)NNC(=O)c1ccco1 | 2.6% (inactive) | 11.4 |  | 
CC1(C)C([N+](=O)[O-])C(c2ccc(F)cc2)NC(c2ccc(F)cc2)C1[N+](=O)[O-] (stereo unspecified) | 9.03% (inactive) | 2.48 |  | 
CCSc1nsc(NC(=O)Nc2ccc(F)cc2F)n1 |  |  |  | inactive
COc1ccc(S(=O)(=O)N(CC(=O)NCCC(C)C)c2ccccc2)cc1OC | -27.8% (inactive) | -21.6 |  | 
Cc1cc(Cn2nc(-c3ccccc3)cc2C(=O)NCC2CC2)on1 | -21.7% (inactive) | -12.8 |  | 
O=C(CCn1nnc2ccccc21)OCC(=O)c1ccc([N+](=O)[O-])cc1 |  | 5.65 | 0.731 µM (active) | 
CC(C)CCNC(=O)c1cc([N+](=O)[O-])ccc1N1CCOCC1 | -1.77% (inactive) | -14 |  | 
O=C(O)CCCCCNc1nc2ncn(Cc3ccccc3)c2c(=O)[nH]1 |  | -20 | 32.6 µM (active) | 
O=C(CCN1CCN(CCO)CC1)Nc1ccc(F)c(F)c1 |  | 1.67 | 6.51 µM (active) | 
Cc1ccc(/C=C/S(=O)(=O)NCCC(=O)NCc2ccc(F)cc2)cc1 |  | -6.87 | 13 µM (active) | 
